# Publication PMC5540273 (PLoS ONE, 2017)
# Experiments:
# Details in all cases: concentration: 1 μM, replicates: in singlicate; n = 1
# HIPK3 = tested on: HIPK3
# HIPK4 = tested on: HIPK4
# HPK1 = tested on: HPK1
# HUNK = tested on: HUNK
# ICK = tested on: ICK
# IGF1R = tested on: IGF1R
# IKK-alpha = tested on: T1, IKK-alpha
# T1 construct: gene CHUK
# IKK-beta = tested on: T2, IKK-beta
# T2 construct: gene IKBKB
# IKK-epsilon = tested on: T3, IKK-epsilon
# T3 construct: gene IKBKE
# INSRR = tested on: INSRR
# INSR = tested on: INSR
# IRAK1 = tested on: IRAK1
# IRAK3 = tested on: IRAK3
# IRAK4 = tested on: IRAK4
# ITK = tested on: ITK
# [1] = tested on: JAK1(JH1domain-catalytic)
# [2] = tested on: JAK1(JH2domain-pseudokinase)
# [3] = tested on: JAK2(JH1domain-catalytic)
# [4] = tested on: JAK3(JH1domain-catalytic)
# JNK1 = tested on: T4, JNK1
# T4 construct: gene MAPK8
# 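Further: KINOMEscan kinase panel screen.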
SMILES,%Inh (HIPK3),%Inh (HIPK4),%Inh (HPK1),%Inh (HUNK),%Inh (ICK),%Inh (IGF1R),%Inh (IKK-alpha),%Inh (IKK-beta),%Inh (IKK-epsilon),%Inh (INSRR),%Inh (INSR),%Inh (IRAK1),%Inh (IRAK3),%Inh (IRAK4),%Inh (ITK),%Inh [1],%Inh [2],%Inh [3],%Inh [4],%Inh (JNK1)
COc1cc(Nc2ccnc3ccc(C(F)(F)F)cc23)cc(OC)c1OC [GW577382],18%,0%,31%,30%,0%,0%,21%,3%,0%,4%,10%,22%,6%,2%,9%,8%,0%,9%,100%,39%
CCCC(=O)Nc1n[nH]c2ncc(-c3cccc4ccccc34)cc12 [SB-642057],11%,26%,31%,30%,45%,16%,9%,30%,27%,0%,18%,77%,0%,41%,15%,9%,0%,0%,0%,20%
Cc1c(Cn2c(C)nn3c(=O)cc(N4CCO[C@H](C)C4)nc23)cccc1C(F)(F)F [GSK2373690],30%,0%,24%,4%,1%,41%,0%,3%,0%,14%,0%,23%,14%,24%,26%,21%,0%,14%,0%,18%
CCc1nc(-c2cccc(C)c2)c(-c2ccncc2)s1,0%,0%,8%,0%,0%,0%,0%,0%,0%,0%,0%,0%,0%,0%,4%,0%,41%,1%,0%,57%
Cc1nnc(-c2ccc3ncn(-c4ccc(S(C)=O)cc4)c3c2)o1 (stereo not drawn),13%,6%,0%,0%,0%,0%,25%,7%,0%,0%,0%,0%,0%,0%,15%,33%,28%,0%,0%,6%
CCn1c(-c2ccoc2)nc2cnccc21 [SB-733887],20%,0%,35%,0%,14%,0%,30%,29%,60%,0%,96.3%,59%,0%,50%,9%,9%,65%,16%,0%,9%
Cl.NS(=O)(=O)c1cccc(Nc2cc(-c3ccc(F)cc3)n[nH]2)c1 [GW824645],18%,18%,0%,58%,12%,0%,1%,9%,8%,0%,5%,0%,0%,0%,0%,0%,23%,48%,0%,8%
CCCNC(=O)Nc1ccc(Oc2ncnc3ccn(C)c23)cc1,14%,19%,0%,0%,17%,0%,1%,0%,0%,0%,31%,16%,0%,15%,5%,17%,0%,1%,0%,0%
Cl.c1ccc(Cn2cnc3cc(Nc4ncnc5ccccc45)ccc32)cc1 [GW272142],8%,0%,36%,5%,0%,34%,0%,12%,17%,36%,0%,26%,0%,15%,7%,4%,0%,0%,0%,13%
Nc1nc(-c2ccccc2F)c(-c2ccnc3ccccc23)s1 [GW560459],3%,0%,7%,12%,0%,20%,28%,9%,18%,0%,94.4%,30%,17%,15%,3%,18%,0%,9%,0%,56%
COc1cccc(C2=C(N(C)c3ccccc3)C(=O)NC2=O)c1 [SB-334865],25%,0%,53%,9%,0%,12%,0%,14%,3%,0%,0%,42%,20%,24%,16%,13%,0%,0%,0%,30%
COc1cc2ncn(-c3cc(OCc4ccc(S(C)(=O)=O)cc4)c(C(N)=O)s3)c2cc1OC [GW869979],2%,26%,10%,2%,19%,6%,0%,7%,25%,0%,13%,26%,4%,21%,16%,2%,11%,18%,30%,36%
O=C(NCCNc1ccnc(Nc2ccc(F)cc2)n1)Nc1ccc2c(c1)OCO2 [GSK1379882],9%,0%,37%,1%,0%,0%,3%,7%,14%,0%,7%,16%,7%,0%,9%,12%,3%,100%,0%,22%
O=C(Nc1n[nH]c2nc(-c3ccccc3)c(Br)cc12)C1CC1 [SB-708998],0%,6%,20%,0%,0%,1%,0%,5%,2%,9%,7%,0%,0%,6%,1%,0%,0%,18%,0%,29%
FC(F)(F)c1ccc(-c2ncn(CCCN3CCOCC3)c2-c2ccncc2)cc1 [SB-217780],7%,0%,1%,0%,64%,0%,1%,0%,8%,0%,0%,0%,10%,0%,9%,0%,0%,27%,0%,55%
COc1cc(Nc2nccc(N3CCC(NC(=O)C4COc5ccccc5O4)C3)n2)cc(OC)c1OC (stereo not drawn) [GSK1379761],0%,0%,51%,30%,0%,0%,21%,0%,0%,0%,0%,61%,76%,0%,4%,7%,21%,98.5%,55%,20%
O=C1NC(=O)C(c2ccccc2)=C1Nc1cccc(O)c1 [SB-390534],8%,2%,9%,29%,10%,0%,0%,0%,0%,15%,0%,0%,0%,0%,0%,0%,17%,15%,0%,22%
CCC(=O)c1c(-c2ccccc2)c2cc(Cl)ccc2c(=O)n1Cc1cc(S(C)(=O)=O)n(CC(N)=O)n1,0%,0%,0%,0%,0%,0%,0%,0%,0%,0%,0%,0%,0%,0%,0%,0%,51%,0%,0%,99%
COc1cc2ncn(-c3cc(OCc4ccncc4)c(C(N)=O)s3)c2cc1OC [GSK336313],21%,0%,21%,0%,4%,0%,0%,0%,26%,99.3%,1%,8%,0%,0%,4%,6%,0%,0%,0%,0%
Cc1cc(Nc2nc(-c3cccc(C)n3)nc3ccccc23)ccn1 [GW872411],0%,0%,0%,28%,0%,0%,0%,0%,0%,0%,0%,0%,0%,0%,0%,4%,81%,0%,0%,0%
Cc1nn2c(=O)cc(N3CCOCC3)nc2n1Cc1cccc(Cl)c1Cl [GSK2342769],38%,0%,32%,0%,2%,5%,19%,18%,5%,0%,0%,75%,16%,16%,14%,10%,0%,6%,0%,10%

SMILES,%Inh (HIPK3),%Inh (HIPK4),%Inh (HPK1),%Inh (HUNK),%Inh (ICK),%Inh (IGF1R),%Inh (IKK-alpha),%Inh (IKK-beta),%Inh (IKK-epsilon),%Inh (INSRR),%Inh (INSR),%Inh (IRAK1),%Inh (IRAK3),%Inh (IRAK4),%Inh (ITK),%Inh [1],%Inh [2],%Inh [3],%Inh [4],%Inh (JNK1)
O=c1cc(N2CCOCC2)nc2n(Cc3ccc(F)c(Cl)c3)ccn12 [GSK2297099],23%,0%,25%,0%,16%,0%,3%,17%,0%,0%,23%,10%,0%,16%,1%,19%,0%,100%,0%,21%
CCc1ccc(-c2ccc3c(c2)-c2nn(C)cc2S(=O)(=O)N3C)cc1,0%,0%,18%,47%,0%,0%,0%,1%,0%,0%,0%,0%,0%,10%,0%,0%,10%,0%,0%,0%
COc1ccc(-n2cnc3c(N)ncnc32)cc1 [SKF-97236],12%,29%,5%,0%,0%,19%,0%,19%,3%,2%,52%,0%,12%,7%,7%,5%,68%,31%,27%,12%
COc1cc2nccc(Nc3ccc(OCc4ccc(NC(C)=O)cc4)cc3)c2cc1OC.Cl [GW440135],0%,0%,36%,21%,0%,0%,10%,0%,3%,8%,0%,28%,1%,0%,5%,20%,0%,0%,0%,15%
Nc1ncnc2c1ncn2-c1cccc2ccccc12 [SKF-97184],0%,7%,2%,45%,0%,0%,16%,3%,0%,0%,0%,27%,0%,0%,0%,1%,33%,54%,19%,15%
Nc1nccc2scc(-c3ccc4c(c3)CCN4C(=O)Cc3ccccc3)c12 [GSK2576924],11%,0%,18%,0%,0%,1%,0%,0%,12%,0%,0%,0%,0%,0%,4%,19%,0%,4%,0%,0%
O=C(Nc1n[nH]c2cc(-c3ccccc3F)ccc12)C1CC1 [SB-733371],3%,0%,8%,0%,32%,0%,0%,0%,0%,9%,0%,0%,0%,0%,0%,0%,17%,27%,0%,33%
CCC(=O)c1c(-c2ccccc2)c2cc(Cl)ccc2c(=O)n1Cc1cc(S(C)(=O)=O)n(CC(F)F)n1,0%,0%,0%,3%,0%,10%,0%,0%,0%,0%,0%,26%,0%,27%,0%,2%,0%,0%,0%,99.1%
Nc1ncnc2c1ncn2-c1cccc(F)c1 [SKF-97560],14%,6%,23%,10%,6%,1%,13%,19%,23%,0%,9%,33%,0%,30%,6%,10%,12%,39%,55%,38%
CCC(=O)c1c(-c2ccccc2)c2cc(Cl)ccc2c(=O)n1Cc1ccc(C(=O)O)cc1,0%,0%,0%,0%,0%,0%,0%,0%,0%,0%,0%,0%,0%,0%,12%,9%,0%,0%,0%,95.2%
Nc1n[nH]c2nnc(-c3ccccc3)c(-c3ccccc3)c12 [GW554060],68%,0%,27%,5%,0%,0%,28%,0%,0%,0%,3%,12%,9%,19%,12%,21%,0%,10%,0%,19%
O=C(NCc1cccs1)c1cc(C(=O)c2c(Cl)cccc2Cl)c[nH]1 [GW823670],0%,0%,37%,31%,0%,1%,0%,0%,3%,0%,0%,0%,26%,0%,1%,1%,5%,0%,0%,0%
COc1ccc(-c2coc3ccc(-c4nnc(SCc5cccc(C#N)c5)o4)cc23)cc1,20%,0%,0%,0%,17%,0%,19%,7%,0%,0%,20%,0%,0%,0%,0%,22%,36%,12%,0%,22%
CN(C)c1cc(-c2ccc3c(N)n[nH]c3c2)nc(N)n1 [GSK2219329],17%,0%,26%,2%,4%,14%,0%,0%,40%,0%,0%,0%,0%,0%,6%,6%,7%,0%,0%,0%
Cc1cccc(-c2cc(-c3c[nH]nc3-c3ccccn3)ccn2)c1 [GW679395],13%,0%,32%,10%,9%,0%,4%,25%,21%,0%,1%,34%,1%,18%,4%,5%,0%,8%,0%,56%
Cc1ccc(-c2ccc3c(ccc4sc5c(c43)NC[C@@H](C)N=C5N(C)C)n2)cn1,0%,9%,8%,5%,0%,0%,11%,0%,0%,0%,0%,0%,0%,0%,0%,0%,0%,0%,0%,4%
Cc1nc(N(C)[C@H]2CN(C(=O)CC#N)CC[C@H]2C)c2cc[nH]c2n1,9%,0%,0%,0%,0%,0%,0%,5%,0%,0%,0%,0%,0%,0%,5%,11%,0%,69%,97.6%,1%
OCCCNc1nccc(-c2c(-c3cccc(C(F)(F)F)c3)nn3cc(C(F)(F)F)ccc23)n1 [GW630813],0%,0%,27%,9%,0%,8%,0%,0%,14%,0%,0%,29%,0%,2%,0%,14%,0%,0%,0%,0%
COc1cc2ncn(-c3cc(OCCCc4ccccc4)c(C(N)=O)s3)c2cc1OC [GSK205189],0%,60%,28%,0%,0%,13%,0%,0%,14%,3%,13%,0%,7%,0%,5%,0%,0%,1%,0%,15%
Nc1n[nH]c2ncc(-c3ccccc3)cc12 [SB-517081],12%,0%,44%,13%,0%,18%,27%,65%,13%,0%,18%,49%,3%,22%,19%,4%,34%,55%,0%,38%
CCS(=O)c1ccc(-c2coc3ccc(-c4nnc(C)o4)cc23)cc1 (stereo not drawn),21%,0%,11%,0%,10%,0%,10%,6%,0%,0%,1%,6%,0%,9%,0%,1%,20%,23%,0%,22%
